Source: PubChem BioAssay
Compounds with a hit are over-represented: about 4.1% of the library has one in this group of screens.
ssDAF-12 act: S. stercoralis DAF-12 nuclear receptor activators, primary screen, cell-based, luminescence, HEK293, GRIP1 co-expression, lit1-tk-luc. Nuclear hormone receptor DAF-12 (Strongyloides stercoralis). hit rate 1% among 370,000. HEK293 ssDAF-12/GRIP1 lit1-tk-luc reporter; % of 3 µM dafachronic acid response. activation, % at 6.8 µM;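 active means activation above the mean over all tested compounds plus 3 SD, cut at about 0.9% in these data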
hgDAF-12 ag: H. glycines DAF-12 receptor agonists, primary screen, cell-based, luminescence, HEK293, GAL4 fusion, UAS-luciferase; activation, % at 6.8 µM; hit rate 1.8% among 370,000; HEK293 GAL4-hgDAF12 UAS-luciferase reporter, agonist luminescence; normalized to butyrate control;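 active means activation above a cutoff set at the mean of all screened compounds plus 3 SD, cut at about 10% in these data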
DAX1 inh-1: DAX1 (NR0B1) inhibitors on StAR promoter, primary screen, cell-based, luminescence, SF-1 (NR5A1), full-length DAX-1. inhibition, % at 6.8 µM. HEK293T StAR-luciferase reporter, SF-1/DAX-1 repression relief. hit rate 1.1% among 370,000;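 active means inhibition above the mean over all tested compounds plus 3 SD, cut at about 3.6% in these data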;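 further: higher inhibition means more luminescence from relief of DAX-1 repression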
hcDAF12 agonist: H. contortus DAF-12 nuclear receptor activators, primary screen, cell-based, luminescence, HEK293, lit1-tk-luc reporter; HEK293 hcDAF-12 lit1-tk-luc reporter; 0% DMSO, 100% Δ7-dafachronic acid; hit rate 1.4% among 370,000; activation, % at 6.8 µM;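 active means activation above the mean of all tested compounds plus 3 SD, cut at about 5.5% in these data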
DAX1 inh-2: DAX1 (NR0B1) inhibitors, primary screen, cell-based, HEK293, Gal4-DAX1, luciferase luminescence. inhibition, % at 6.75 µM. hit rate 0.99% among 340,000. HEK293 Gal4-DAX1 luciferase reporter. Nuclear receptor subfamily 0 group B member 1 (Homo sapiens), P51843;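 active means inhibition above the mean over all tested compounds plus 3 SD, cut at about 4.2% in these data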;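 further: inhibition shows as a rise in luminescence from relieved DAX1 repression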
Target sequence (P51843 207-470 limits assumed): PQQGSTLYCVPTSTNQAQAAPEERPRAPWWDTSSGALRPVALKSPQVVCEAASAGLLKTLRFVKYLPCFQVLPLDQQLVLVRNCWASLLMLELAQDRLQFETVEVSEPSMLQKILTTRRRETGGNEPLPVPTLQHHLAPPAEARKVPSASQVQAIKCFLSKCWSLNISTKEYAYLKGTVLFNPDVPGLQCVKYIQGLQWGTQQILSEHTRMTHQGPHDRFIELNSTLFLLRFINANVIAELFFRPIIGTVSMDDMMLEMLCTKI
Numbers stand for hits; - = inactive; . = no result shown.

SMILES	ssDAF-12 act	hgDAF-12 ag	DAX1 inh-1	hcDAF12 agonist	DAX1 inh-2
C=CCNC(=O)C1(S(=O)(=O)c2ccccc2)CC=CC1	-	-	-	-	5.2
COC(=O)C1CN(Cc2ccc(F)cc2)CCS(=O)(=O)N1Cc1cn(Cc2ccc(C)cc2)nn1 (stereo unspecified)	-	-	-	-	.
COc1ccccc1Nc1nc(-c2cccnc2)cs1	1.2	11.7	-	-	-
CCNC(=S)NNC(=O)CSc1nnc(SCc2cccc3ccccc23)s1	-	-	-	-	.
Cc1cccc(/C(N)=N/OC(=O)c2ccncc2)c1	-	16	9.4	-	-
CC(=O)OC12CCCN(C1)/C(=C/c1ccccc1)C2 (stereo unspecified)	-	-	-	-	.
Cc1cc(N2CCN(C(=O)Oc3ccc(C(F)(F)F)cc3)CC2)c2ccccc2n1	-	-	-	-	.
C#CCNC(=O)C[C@@H]1C(=O)N(Cc2ccc(OC)cc2)C2=CCN(C(=O)OC(C)(C)C)C[C@]21C(=O)OCC	-	-	-	-	.
COc1ccc2nc(NC(C)=O)sc2c1	-	12.3	-	-	-
COc1cccc(C(=O)NNC(=O)C(=O)Nc2cccc3ccccc23)c1	-	-	-	-	-
C=CCN1C(=O)c2[nH]nc(-c3ccccc3)c2C1c1ccc(C)cc1 (stereo unspecified)	-	-	-	-	.
O=C(COn1nnc2ccc(C(F)(F)F)cc21)Nc1c(Cl)cccc1Cl	15	-	-	-	-
CCOC(=O)[C@]12CCCCC/C=C\1N(CCc1ccc(Cl)cc1)C(=O)[C@H]2CC(=O)NCc1ccc(C)o1	-	-	-	-	.
COc1ccc(C(=O)Nc2ccc3ccccc3c2)cc1OC	-	11.7	-	-	-
O=C(N/N=C1/CC2C=CCC12)c1ccco1 (stereo unspecified)	1.0	11.4	-	-	-
O=C(NCC(=O)N(CC1CCCO1)C(C(=O)NC1CCCCC1)c1cccnc1)c1cccs1 (stereo unspecified)	-	-	-	-	5.0
COc1ccc(Cn2ccc3ccc(-c4ccc5ccn(C(=O)C6CCC6)c5c4)cc32)cc1	-	-	-	-	.
COc1ccc(N/N=C(\C#N)C(=N)N2CCOCC2)cc1	-	-	-	-	5.3
O=C(NC1CC(=O)c2sccc21)c1ccc(Cl)cc1Cl (stereo unspecified)	-	-	3.7	-	-
Cc1ccc(N2C(=NC(=O)c3ccccc3)SC3CS(=O)(=O)CC32)cc1 (stereo unspecified)	-	-	-	-	-
Cc1nnc(SCC(=O)N2CCOCC2)s1	-	-	-	-	-
O=C(CCCN1C(=O)c2ccccc2C1=O)Nc1nc2ccccc2[nH]1	-	-	-	-	4.8
O=C(CSc1nnc(C2COc3ccccc3O2)o1)NC1CCCCC1 (stereo unspecified)	-	-	-	-	-
CC1=NC(=O)C(N=Nc2ccccc2)N1c1ccccc1 (stereo unspecified)	-	-	-	-	4.6
C=CCN(CC#Cc1ccccc1)CC=C	-	-	-	-	.
SMILES	ssDAF-12 act	hgDAF-12 ag	DAX1 inh-1	hcDAF12 agonist	DAX1 inh-2
COc1ccc(CNC(=O)C2CC(C)=C(C)CC2C(=O)O)cc1OC (stereo unspecified)	-	-	-	-	4.5
COCC(=O)N(Cc1ccccc1)c1ccccc1C(=O)Nc1cc(OC)ccc1OC	-	-	-	-	.
COc1ccc(C(=O)Nc2ccc3ccccc3c2)cc1	-	-	-	5.8	-
O=C(CSc1nnc(C2COc3ccccc3O2)o1)Nc1nccs1 (stereo unspecified)	.	.	.	.	4.4
COC(=O)c1c(-c2ccccc2)csc1NC1=NS(=O)(=O)c2ccccc21	-	-	3.8	-	-
O=C1CSc2ccc(C(=O)N3CCCC(C(=O)N4CCOCC4)C3)cc2N1 (stereo unspecified)	-	-	-	-	.
C=CCOc1nc(-c2ccccc2Cl)nc2ccccc12	1.4	-	-	-	-
Clc1cc(Cl)c2nc(N3CCOCC3)sc2c1	-	-	-	-	4.8
O=C(CCc1nc2ccccc2c(=O)[nH]1)Nc1ccc(F)c([N+](=O)[O-])c1	-	-	-	-	-
